Assay outcomes deposited in PubChem BioAssay by National Center for Advancing Translational Sciences (NCATS).
KDM5B inh: inhibitors of human KDM5B histone demethylase; Potency, µM (highest dose often 57.7 µM), actives largely listed as inhibitors; AID 1347165; KDM5B demethylase, FDH-coupled NADH fluorescence (FDH is formaldehyde dehydrogenase); Q9UGL1; hit rate 2.6% among 220,000; active = well fitted inhibition curve with a large enough effect; also: 0% is about no effect; nearly all actives have a fitted effect of over 70% in size
Target sequence (Q9UGL1 whole entry, looked up): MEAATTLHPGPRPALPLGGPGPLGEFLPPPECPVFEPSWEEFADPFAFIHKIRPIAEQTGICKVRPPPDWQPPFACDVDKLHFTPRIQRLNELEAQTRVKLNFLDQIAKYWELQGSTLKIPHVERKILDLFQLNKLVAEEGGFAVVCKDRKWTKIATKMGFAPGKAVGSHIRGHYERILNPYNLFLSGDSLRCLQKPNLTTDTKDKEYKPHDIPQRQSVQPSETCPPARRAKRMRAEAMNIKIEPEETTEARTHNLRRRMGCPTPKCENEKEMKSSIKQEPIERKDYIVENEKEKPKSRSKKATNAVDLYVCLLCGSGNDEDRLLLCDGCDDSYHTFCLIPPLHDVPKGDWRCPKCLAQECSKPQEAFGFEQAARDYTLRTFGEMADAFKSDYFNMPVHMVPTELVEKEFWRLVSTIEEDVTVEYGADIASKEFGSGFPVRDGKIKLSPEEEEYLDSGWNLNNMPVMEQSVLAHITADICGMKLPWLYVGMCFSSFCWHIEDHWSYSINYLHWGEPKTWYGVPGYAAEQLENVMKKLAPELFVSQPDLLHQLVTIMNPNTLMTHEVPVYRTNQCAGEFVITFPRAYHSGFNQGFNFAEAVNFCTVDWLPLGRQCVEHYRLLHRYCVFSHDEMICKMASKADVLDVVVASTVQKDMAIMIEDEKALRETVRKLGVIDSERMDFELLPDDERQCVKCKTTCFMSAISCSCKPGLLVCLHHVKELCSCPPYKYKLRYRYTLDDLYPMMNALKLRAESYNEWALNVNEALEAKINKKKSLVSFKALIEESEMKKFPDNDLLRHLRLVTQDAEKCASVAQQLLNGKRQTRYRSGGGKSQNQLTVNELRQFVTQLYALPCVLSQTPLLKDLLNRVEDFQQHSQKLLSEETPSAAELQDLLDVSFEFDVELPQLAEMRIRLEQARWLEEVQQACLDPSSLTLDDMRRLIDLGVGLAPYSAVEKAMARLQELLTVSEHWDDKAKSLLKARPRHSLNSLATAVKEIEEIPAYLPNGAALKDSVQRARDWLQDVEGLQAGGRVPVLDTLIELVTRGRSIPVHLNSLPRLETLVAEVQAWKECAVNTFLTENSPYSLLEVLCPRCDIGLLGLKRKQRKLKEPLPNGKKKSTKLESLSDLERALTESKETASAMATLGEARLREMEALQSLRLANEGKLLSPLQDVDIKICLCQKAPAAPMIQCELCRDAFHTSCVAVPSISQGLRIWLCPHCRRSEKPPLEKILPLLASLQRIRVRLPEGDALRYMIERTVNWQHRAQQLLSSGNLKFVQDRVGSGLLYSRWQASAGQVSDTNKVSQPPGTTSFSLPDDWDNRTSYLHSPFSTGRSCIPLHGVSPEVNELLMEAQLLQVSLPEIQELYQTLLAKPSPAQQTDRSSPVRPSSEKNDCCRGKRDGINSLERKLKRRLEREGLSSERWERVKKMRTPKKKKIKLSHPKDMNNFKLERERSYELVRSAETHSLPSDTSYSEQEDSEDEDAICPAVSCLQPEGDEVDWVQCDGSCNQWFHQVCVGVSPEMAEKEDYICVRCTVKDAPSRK
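Coupled FDH/NAD⁺ fluorescence readout. KDM5BΔAP 200 nM final; compound titration, 10 min RT preincubation; substrate mix 12.5 µM H3K4me3, 25 µM 2-OG, 50 µM Fe(II), 100 µM ascorbate, 0.25 mM NAD⁺, 0.25 U/mL FDH; ΔRFU over 30 min.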
Starred values were filed as active, the others as inactive. Only a selection was taken, and hits are over-represented in it overall. Potency is read from the fitted curve at half-maximal effect.

Results for CN1C(=O)CCCCC1C(=O)NCc1cccc(F)c1 (stereo not drawn) ?
KDM5B inh: inactive

What do the screens show for `O=C(CSc1ncc(-c2ccc(F)cc2)o1)Nc1cccc(F)c1`?
KDM5B inh: inactive

What do the screens show for `CC(=O)c1ccc(NC(=O)N2C[C@@H]3C[C@H](C2)c2ccc(NC(=O)CN(C)C)c(=O)n2C3)cc1`?
KDM5B inh: inactive

How did O=C(NC1CC1)c1ccc(-c2ccc(N3CCCCCC3)nc2)cc1 do in these assays?
KDM5B inh: inactive

Results for Cc1ccc2oc(=O)c(-c3nc(-c4ccccn4)no3)cc2c1 ?
KDM5B inh: inactive

Results for COc1ccc(CC(=O)OCC(=O)c2ccc3c(c2)OCCCO3)cc1 ?
KDM5B inh: inactive

What do the screens show for `O=C(O)c1ccc(CN2CC[C@@H](c3ccc4c(c3)OCO4)[C@H](O)C2)cc1`?
KDM5B inh: inactive

How did N#Cc1ccc(CNC(=O)[C@@H]2Cc3nc[nH]c3CN2C(=O)NC2CCCCC2)cc1 do in these assays?
KDM5B inh: inactive

How did COc1nc2c(cc1CNC(=O)CN1CCOCC1)C(=O)N(C1CCCC1)C2 do in these assays?
KDM5B inh: inactive

Results for Cc1ccc2nc(/C(C#N)=C/c3cc(Br)c(O)c(Br)c3)[nH]c2c1 ?
KDM5B inh: inactive

How did COCCN1C(=O)c2ccccc2C(C(=O)NCCCc2ccccc2)C12CCCC2 (stereo not drawn) do in these assays?
KDM5B inh: inactive

What do the screens show for `COc1cccc(CNC(=O)Cn2cccc2-c2nc(-c3ccc4c(c3)OCO4)no2)c1`?
KDM5B inh: 28µM*

Results for CS(=O)(=O)c1ccc(Cl)c(NC(=O)Cn2cc(C(F)(F)F)cc(Cl)c2=O)c1 ?
KDM5B inh: inactive

What do the screens show for `O=C(Nc1ccc(OCc2ccccc2)cc1)c1cccc2ccccc12`?
KDM5B inh: inactive

Results for COCC1CN(C)CC12CCN(Cc1ccc(F)c(Cl)c1)CC2 (stereo not drawn) ?
KDM5B inh: 28µM*

What do the screens show for `CC(Oc1ccccc1)C(=O)Nc1cnc(-c2cccc(Cl)c2)nc1` (stereo not drawn)?
KDM5B inh: inactive

What do the screens show for `C[C@H]1CCCN1C(=O)c1nnc(COc2ccccc2)n1-c1ccccc1`?
KDM5B inh: inactive

What do the screens show for `CC(C)(C)c1ccnc(N[C@H]2CO[C@H]3[C@@H]2OC[C@@H]3NC(=O)CCCC(=O)O)n1`?
KDM5B inh: inactive

How did CCn1cc([N+](=O)[O-])c(C(=O)NCc2ccc3c(c2)OCO3)n1 do in these assays?
KDM5B inh: inactive

What do the screens show for `CCOc1ccc2c(c1)S/C(=C\c1cccc(Oc3ccc(Cl)cc3)c1)C(=O)N2`?
KDM5B inh: inactive

How did COCCNC(=S)N/N=C/c1c(OC)cc(OC)cc1OC do in these assays?
KDM5B inh: inactive

What do the screens show for `CCc1nc(C)c(CC(=O)N[C@@H]2CCNC[C@H]2O)c(=O)[nH]1`?
KDM5B inh: inactive

How did COc1ccc(C(=O)N2CCCn3cc(-c4ccccc4)nc32)cn1 do in these assays?
KDM5B inh: inactive

What do the screens show for `CCn1c(=O)n(CC)c2cc(Sc3ccccc3)c(NC(=O)c3ccccc3)cc21`?
KDM5B inh: inactive

What do the screens show for `Cc1ccc(C2C(C#N)=C(N)OC3=C2C(=O)CC(c2ccccc2Cl)C3)cc1` (stereo not drawn)?
KDM5B inh: inactive

Results for CC(C)(CC(=O)O)CC(=O)N1C[C@@H]2C[C@H](C1)c1ccc(-c3cccc(C(F)(F)F)c3)c(=O)n1C2 ?
KDM5B inh: 28µM*

What do the screens show for `CCCNC(=O)CNC(=O)c1nn(-c2ccccc2)c(=O)c2ccccc12`?
KDM5B inh: inactive

How did CC1CSc2ccc(S(=O)(=O)N3CCN(c4ccccc4F)CC3)cc2NC1=O (stereo not drawn) do in these assays?
KDM5B inh: inactive

How did O=C1CSc2ccc(C(=O)NC3CC3)cc2N1 do in these assays?
KDM5B inh: inactive

How did O=C(NCC(=O)N1CCN(S(=O)(=O)c2ccc3ccccc3c2)CC1)c1ccc2c(c1)OCO2 do in these assays?
KDM5B inh: inactive

How did CNC(=O)NC(=O)CCN1CCOC(c2ccc(Br)cc2)C1 (stereo not drawn) do in these assays?
KDM5B inh: inactive

How did CCN(CC)Cc1cnc2c(C(=O)Nc3cccc(OC)c3)cnn2c1 do in these assays?
KDM5B inh: inactive

What do the screens show for `C=CCNC(=O)Nc1ccc(CC#N)cc1`?
KDM5B inh: inactive

What do the screens show for `Cc1cccc(OCC(=O)NCc2nnc3ccc(-c4ccc(F)cc4)nn23)c1`?
KDM5B inh: 35µM*

Results for COc1ccc2[nH]c(=O)c(CCC(=O)NCCCN3CCCC(C)C3)cc2c1 (stereo not drawn) ?
KDM5B inh: 32µM*

What do the screens show for `Cn1c(C(=O)N2CCN(C(=O)C(C)(C)C)CC2)cc2ccccc21`?
KDM5B inh: inactive

What do the screens show for `CCCCCC(=O)Nc1nc2c(s1)C[C@@H]1[C@](C)(CO)[C@H](O)CC[C@@]1(C)[C@@H]2CC(=O)NCCOC`?
KDM5B inh: inactive

Results for O=S(=O)(NCCO)c1cc(Cl)ccc1Cl ?
KDM5B inh: inactive

Results for C#CCO[C@@H]1CCN(S(=O)(=O)c2cccs2)[C@H](C(=O)N[C@H](C)C(N)=O)C1 ?
KDM5B inh: inactive

How did Cc1ccccc1NC(=O)CCNc1c(-c2ccc(F)cc2)nc2cnccn12 do in these assays?
KDM5B inh: 25µM*

Results for COc1ccc(OC)c(S(=O)(=O)Nc2ccc(-c3cn4ccc(C)nc4n3)cc2)c1 ?
KDM5B inh: inactive

What do the screens show for `CCCCN(C)C(=O)c1cn2ccnc(-c3ccccc3)c2n1`?
KDM5B inh: inactive

Results for O=C1CCC(C(=O)N[C@@H]2COCC[C@@H]2OCc2cscn2)=NN1 ?
KDM5B inh: inactive

What do the screens show for `N#Cc1cccnc1N1CC[C@@H](N2CCC(O)CC2)[C@H](O)C1`?
KDM5B inh: 25µM*

What do the screens show for `O=C(Cc1ccccc1Cl)NCc1nnc2cc(-c3nc(C4CC4)no3)ccn12`?
KDM5B inh: 16µM*

How did Cc1nc2c3cccnc3nn2c(C)c1CCC(=O)Nc1cccc(Br)c1 do in these assays?
KDM5B inh: inactive

What do the screens show for `Cc1nnc2sc(-c3ccc(CNC(=O)C(C)(C)Oc4ccc(Br)cc4)cc3)nn12`?
KDM5B inh: inactive

What do the screens show for `CCn1nc(C)cc1C(=O)N1CCCC(N(C)CCc2ccc(OC)c(OC)c2)C1` (stereo not drawn)?
KDM5B inh: inactive

Results for O=C(NCCc1cnc[nH]1)c1cc(-c2ccccc2F)cc2c1OCCN2Cc1cccnc1 ?
KDM5B inh: 22µM*

Results for COc1cc(OC)cc(C(=O)N2CCc3cn(C)c4cccc(c34)C2)c1 ?
KDM5B inh: inactive

Results for COc1ccc(-c2nc(C(C)C)nc3c2CN([S+](=O)([O-])c2ccccc2)CC3)cc1 ?
KDM5B inh: inactive

How did Cc1nc2ncccn2c1C(=O)N1CCC(c2nccn2CC(N)=O)CC1 do in these assays?
KDM5B inh: 28µM*

How did CCCN1CCC2(CCN([S+](=O)([O-])c3c(C)noc3C)CC2)Oc2ccccc21 do in these assays?
KDM5B inh: inactive
